C diff HTS: C. difficile growth inhibition; 86,000 compounds, 0.25% hits; growth activity, negative = inhibition, % at 16 µg/mL (by protocol); Clostridium difficile clinical isolate growth, OD600, 24 h; stronger effect = lower value; AID 1259249;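 active = mean growth activity at or below -80% and every replicate also at or below -80%; inconclusive = mean at or below -80% but some replicate above -80%; inactive = mean growth activity above -80%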;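 note: 0% = DMSO wells and -100% = levofloxacin 16 µg/mL wells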
Pf Dd2 inh: inhibitors of Plasmodium falciparum Dd2 growth. P. falciparum Dd2 growth, SYBR Green, 72 h; stronger effect = lower value. activity change, % at 10 µM. 94,000 compounds, 2.3% hits; in the data active = activity change below about -80%; inconclusive = no clear call, values can overlap the other calls
T cruzi growth-1: blocks T. cruzi growth in NIH3T3 culture; T. cruzi beta-gal in NIH3T3, GalScreen luminescence, 90 h; AID 624255; inhibition, % at 8.34 µM; 77,000 compounds, 5.9% hits;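 active = mean inhibition above about 93%, with at least 55% of replicates each passing it, limit read from the data, passing the limit was not always enough; inconclusive = only one of those two conditions holds; inactive = neither condition holds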
T cruzi growth-2: Trypanosoma cruzi proliferation inhibition; shares compounds with T cruzi growth-1; T. cruzi beta-gal in NIH3T3, GalScreen luminescence, 90 h; inhibition, % at 8.35 µM; 5,600 compounds, 72% hits;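 active = mean replicate inhibition above about 95% and at least 55% of replicates individually reaching it, limit read from the data; inconclusive = only one of the two criteria is met; inactive = neither criterion is met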
T cruzi growth-3: blocks T. cruzi growth in NIH3T3 host cells. shares compounds with T cruzi growth-1. T. cruzi beta-gal in NIH3T3, GalScreen luminescence, 90 h. inhibition, % at 2.09 µM. 5,600 compounds, 21% hits;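 active = mean inhibition above about 95%, with at least 55% of replicates also reaching it, limit read from the data; inconclusive = meets just one of the two conditions; inactive = meets neither condition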;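 note: plate controls were neutral control median for no effect and positive control median for full effect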
NIH3T3 tox: NIH/3T3 (mouse) viability loss. shares compounds with T cruzi growth-1. NIH/3T3 viability, CellTiter-Glo ATP luminescence, 90 h. cytotoxicity (signal decrease), % at 8.35 µM. 5,600 compounds, 14% hits;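 active = mean signal decrease across replicates above about 35% based on untreated-well scatter, with enough replicates individually passing, limit read from the data; inconclusive = no rule stated though some were filed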;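 note: 0% = median of neutral control wells and 100% = median of positive control wells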
3T3 cytotox 2: NIH/3T3 (mouse) viability loss; NIH/3T3 viability, CellTiter-Glo ATP luminescence, 90 h; inhibition, % at 24.9 µM; 5,600 compounds, 56% hits; shares compounds with T cruzi growth-1;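 active = mean loss of cell viability signal at or above a set limit, and enough replicates individually reaching it; inconclusive = meets only the mean limit or only the replicate share; inactive = meets neither condition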;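 note: 0% = median of neutral control wells and 100% = median of positive control wells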
* hit, by the source's call; ? = inconclusive; · = no result given; + = active, no number. Shown are actives, neighbours in structure and some others; about 6.8% of the full set was active somewhere.

SMILES | C diff HTS | Pf Dd2 inh | T cruzi growth-1 | T cruzi growth-2 | T cruzi growth-3 | NIH3T3 tox | 3T3 cytotox 2
C[C@@H]1CN([C@H](C)CO)C(=O)c2cc(NC(=O)CCC(F)(F)F)ccc2O[C@H]1CN(C)CC1CCCCC1 | 2.2 | 10.8 | 100.8* | -27.0 | -36.4 | -20.8 | -4.7
C[C@H]1CCCCO[C@H](CN(C)Cc2ccc3c(c2)OCO3)[C@@H](C)CN([C@@H](C)CO)C(=O)c2cc(NC(=O)Nc3ccc4c(c3)OCO4)ccc2O1 | · | -64.9 | 99.7* | 98.8* | 110.4* | 31.6 | 106.0*
COCC(=O)N1CCCCN2[C@H](CO)[C@H](c3ccc(-c4ccc(C)cc4)cc3)[C@H]2C1 | -8.0 | -0.4 | 101.6* | 78.0 | -3.8 | -6.8 | 28.7*
CN(C)C(=O)c1cccc(-c2ccc([C@@H]3[C@@H](CO)N(C(=O)C4CCCC4)[C@H]3C#N)cc2)c1 | 1.1 | -26.6 | · | · | · | · | ·
COc1ccc2c3c(n(C)c2c1)[C@H](CO)N(C(C)=O)CC31CN(Cc2ccccc2OC)C1 | -5.5 | -68.9 | · | · | · | · | ·
C[C@@H]1CN([C@@H](C)CO)C(=O)c2cc(C3=CCCCC3)cnc2O[C@H]1CN(C)C(=O)c1cccnc1 | -3.0 | 14.4 | · | · | · | · | ·
C[C@H](CO)N1C[C@H](C)[C@@H](CN(C)C(=O)Cc2ccncc2)Oc2cc(C3=CCCC3)ccc2S1(=O)=O | 5.7 | -20.2 | 96.0* | 88.3 | 44.1 | -8.0 | 13.2
C[C@@H]1CCCCO[C@@H](CN(C)C(=O)Nc2ccc3c(c2)OCO3)[C@@H](C)CN([C@@H](C)CO)C(=O)c2cc(N(C)C)ccc2O1 | -0.5 | · | 15.0 | · | · | · | ·
COc1cccc(-c2ccc3c(c2)O[C@H](CN(C)Cc2cncnc2)[C@H](C)CN([C@@H](C)CO)S3(=O)=O)c1 | -6.5 | 1.4 | 96.7* | ? | 57.8 | 30.7 | 63.9*
COc1ccc(NC(=O)N(C)C[C@H]2OCc3ccccc3-c3c(n(C)c4ccccc34)C(=O)N([C@H](C)CO)C[C@H]2C)cc1 | · | -54.9 | -8.0 | · | · | · | ·
C[C@H](CO)N1C[C@H](C)[C@H](CN(C)Cc2ccc(C(F)(F)F)cc2)OCCCC[C@H](C)Oc2ccc(NC(=O)Nc3ccccc3)cc2C1=O | 3.3 | 35.5 | 66.4 | · | · | · | ·
Cc1cc(C(=O)Nc2cccc3c2O[C@H](CN(C)C)[C@H](C)CN([C@@H](C)CO)C3=O)n(C)n1 | 1.7 | 10.6 | ? | 26.3 | -16.3 | 6.1 | 1.5
CC=Cc1ccc2n(c1=O)C[C@H]1[C@H](CO)[C@@H](C(=O)NCC(F)(F)F)N(C(=O)c3cccnc3)[C@@H]21 (mixture of isomers) | 20.2 | · | + | 87.3 | 23.6 | 13.3 | 3.9
CC(C)CC#Cc1ccc([C@H]2[C@H](CO)N3CCCCN(S(=O)(=O)Cc4ccccc4)C[C@@H]23)cc1 | -10.6 | ? | 100.2* | 103.7* | 91.6 | 23.7 | 106.6*
O=C(C[C@H]1C=C[C@@H](NC(=O)CC2CC2)[C@@H](CO)O1)NCc1ccc(-c2ccccc2)cc1 | -9.4 | -11.5 | · | · | · | · | ·
COc1ccc(S(=O)(=O)Nc2ccc3c(c2)C(=O)N([C@H](C)CO)C[C@H](C)[C@@H](CN(C)C(=O)NC2CCCCC2)OCCCC[C@H](C)O3)cc1 | 8.6 | -26.7 | 66.7 | · | · | · | ·
CO[C@H]1CN(C)C(=O)c2ccc(NC(=O)C3CC3)cc2OC[C@@H](C)N(CCc2ccccc2)C[C@H]1C | · | 15.5 | 14.3 | · | · | · | ·
C[C@@H]1CCCCO[C@@H](CN(C)Cc2ccncc2)[C@H](C)CN([C@@H](C)CO)C(=O)c2cc(NC(=O)Nc3ccc(C(F)(F)F)cc3)ccc2O1 | 3.3 | -14.9 | 86.4 | · | · | · | ·
Cc1ccc(S(=O)(=O)Nc2ccc3c(c2)C(=O)N([C@@H](C)CO)C[C@@H](C)[C@@H](CN(C)CC2CC2)OCCCC[C@@H](C)O3)cc1 | -3.4 | -27.7 | ? | 81.3 | 25.9 | -12.9 | -13.7
COc1ccc(S(=O)(=O)Nc2ccc3c(c2)CC(=O)N([C@@H](C)CO)C[C@@H](C)[C@@H](CN(C)S(=O)(=O)c2c(C)noc2C)O3)cc1 | -2.2 | -16.8 | 20.5 | · | · | · | ·
CC=Cc1ccc2n(c1=O)C[C@H]1[C@H](CO)[C@@H](C(=O)Nc3ccc(-c4ccccc4)cc3)N(CCC)[C@@H]21 (mixture of isomers) | 7.8 | -29.4 | 112.4* | 91.8 | 85.4 | 24.1 | 103.8*
CC(C)CC#Cc1ccc2c(c1)O[C@H](CN(C)C(=O)Nc1ccccc1F)[C@@H](C)CN([C@@H](C)CO)S2(=O)=O | 0.9 | -72.4 | 84.0 | · | · | · | ·
CO[C@H](CN(C)S(=O)(=O)c1cccc(Cl)c1)[C@H](C)CN([C@H](C)CO)S(=O)(=O)c1ccc(Cl)cc1 | · | -2.6 | ? | 98.6* | 19.6 | 47.0* | 67.5*
O=C(C[C@H]1C=C[C@H](NC(=O)NC2CCCCC2)[C@@H](CO)O1)NCc1ccc(F)cc1 | 1.9 | -7.6 | · | · | · | · | ·
COc1ccc(-c2ccc([C@H]3[C@@H](CO)N4CCCCN(C(=O)NC(C)C)C[C@H]34)cc2)cc1 | -2.2 | -16.2 | 104.2* | 110.4* | 76.6 | -10.5 | 85.4*
SMILES | C diff HTS | Pf Dd2 inh | T cruzi growth-1 | T cruzi growth-2 | T cruzi growth-3 | NIH3T3 tox | 3T3 cytotox 2
Cn1cnc(S(=O)(=O)N2CCCCN3[C@H](CO)[C@@H](c4ccc(-c5cccc(F)c5)cc4)[C@H]3C2)c1 | -11.8 | 18.6 | 39.7 | · | · | · | ·
COCCNC(=O)C[C@H]1CC[C@H]2[C@@H](COC[C@@H](O)CN2S(=O)(=O)c2ccccc2F)O1 | 3.2 | · | 28.4 | · | · | · | ·
COc1ccc(NC(=O)Nc2ccc3c(c2)C(=O)N([C@@H](C)CO)C[C@H](C)[C@H](CN(C)C(=O)Cc2ccccc2)OCCCC[C@@H](C)O3)cc1 | 10.3 | -74.8 | 20.8 | · | · | · | ·
CCCNC(=O)Nc1ccc2c(c1)C(=O)N(C)C[C@H](OC)[C@H](C)CN(CCC)[C@@H](C)CO2 | 2.1 | 21.6 | 22.2 | · | · | · | ·
CC(=O)N(C[C@H]1N[C@H](CO)[C@@H]1c1ccc(-c2cncnc2)cc1)C1CCCC1 | 3.1 | 11.4 | · | · | · | · | ·
Cc1ccc(S(=O)(=O)N(C)C[C@H]2OCCCC[C@@H](C)Oc3ccc(NC(=O)Nc4ccccc4)cc3C(=O)N([C@@H](C)CO)C[C@@H]2C)cc1 | 1.0 | -82.6* | 108.9* | 108.8* | 62.7 | 17.7 | 35.1*
COc1ccc(-c2ccc3c(c2)[C@@H]2[C@@H](CCN2C(=O)C2CCC2)[C@H](CO)N3C)cc1 | -5.5 | -17.4 | · | · | · | · | ·
COc1ccc(S(=O)(=O)N(C)C[C@@H]2OCCCC[C@@H](C)Oc3ccc(NC(=O)C4CCCCC4)cc3C(=O)N([C@@H](C)CO)C[C@H]2C)cc1 | 5.7 | -69.4 | 106.4* | 107.3* | 40.4 | 8.9 | 20.5
C[C@H](CO)N1C[C@H](C)[C@H](CN(C)S(=O)(=O)c2ccc(F)cc2)Oc2ccc(NC(=O)Cc3cn(C)c4ccccc34)cc2C1=O | 6.8 | -57.5 | 75.8 | · | · | · | ·
COc1ccc(-c2ccc3c(c2)[C@@H]2[C@@H](CCN2S(=O)(=O)c2ccc(OC)cc2)[C@H](CO)N3)cc1 | -0.5 | -58.2 | 48.9 | · | · | · | ·
